The values below come from PubChem BioAssay AID624483 (NMMLSC, 2012).

The campaign covered roughly 360,000 compounds. About 11,000 (3.1%) were called active. Another 2% or so got no clear call; they are omitted. The sample holds actives, similar compounds and a random draw of the others, so the mix is not that of the screen. No stated cut-off is given here; in the data, active means fluorescence intensity above about 16000; inconclusive means no clear call, values can overlap the other calls; inactive means below that.

A short description of the test: counter-screen for toxin protease inhibitors: compound fluorescence, primary screen, artefact control for toxin protease inhibitor project, biochemical, multiplex microsphere, HTS (AID 624483). Conditions: compound autofluorescence counterscreen, microsphere flow cytometry; hits give high values. Background: The purpose of a counterscreen is to sort out artefacts and off-target activity.
Turning to `CCOc1ccc(NC(=O)CSc2nncn2C)cc1`, the fluorescence intensity is 3760 (inactive).

Take `Nc1[nH]c(C(=O)c2ccccc2)c(-c2ccc(Br)cc2)c1C(=O)NC1CC1`: the fluorescence intensity is 4400 (inactive).

For the compound `CC(=O)Oc1ccc(Cn2c(C)c(C(=O)NCc3ccc(C#N)cc3)sc2=O)cc1`, the fluorescence intensity is 5590 (inactive).

Regarding `CCOC(=O)C1C(=O)NCC1c1ccccc1` (centres undefined), the fluorescence intensity was 9370 (inactive).

In the case of `Cc1ccc(NC(=O)CNCc2ccccn2)cc1S(=O)(=O)N(C)C`, the fluorescence intensity is 4460 (inactive).

As to `Nc1nnnn1/N=C/c1cccs1`, the fluorescence intensity was 21800 (active).

`CC(=O)N1C[C@@H](CO)[C@@H](N(C)C(=O)c2ccco2)C[C@H]1c1ccccc1`: the fluorescence intensity was 6130 (inactive).

`COc1ccc(CN2CN(C3CCCC3)CSC2=S)cc1`: the fluorescence intensity was 3230 (inactive).

For `Cc1nn(-c2ccccc2)c(Cl)c1C(=O)Nc1ccccc1`, the fluorescence intensity is 20900 (active).

For `CC1Cc2[nH][nH]c(=O)c2C(C2CC2)O1` (centres undefined), the fluorescence intensity is 6380 (inactive).

As for `C=C(C)C(=O)O[C@H]1C/C(C)=C\C(=O)/C=C(\C)[C@H](O)[C@@H]2OC(=O)C(=C)[C@@H]21`, the fluorescence intensity is 2760 (inactive).

Regarding `COc1ccccc1-n1cnc2cc(NS(=O)(=O)c3ccccc3)ccc21`, the fluorescence intensity is 3550 (inactive).

`COc1ccc(-c2nnc(-c3ccc4ccccc4c3)o2)cc1`: the fluorescence intensity was 3860 (inactive).

With `COc1ccc(OC)c(S(=O)(=O)NCCC(C)C)c1`, the fluorescence intensity is 4230 (inactive).

Take `CCOC(=O)[C@]12CCCC=C1N(Cc1cccc3ccccc13)C(=O)[C@H](CC(=O)NCC13CC4CC(CC(C4)C1)C3)C2`: the fluorescence intensity was 5880 (inactive).

With `O=C(COC(=O)CNC(=O)c1ccco1)Nc1ccc(F)cc1`, the fluorescence intensity was 3560 (inactive).

As to `COc1ccc([C@H]2CC(=O)C[C@@H](CCn3cc(CC4CCCC4)nn3)O2)cc1`, the fluorescence intensity was 5900 (inactive).

Regarding `COc1ccc(CCN(C(=O)COc2ccccc2)c2nc(-c3ccccc3)cs2)cc1OC`, the fluorescence intensity is 21300 (active).

`C=CCN1C2CCCC1CC(NC(=S)Nc1cccc(OC)c1)C2` (centres undefined): the fluorescence intensity was 4340 (inactive).

With `CCOc1cc2[nH]c(=S)n(Cc3ccc(C(=O)NCCOC)cc3)c(=O)c2cc1OCC`, the fluorescence intensity was 20100 (active).

Regarding `CC(C)C[C@H]1CNC(=O)C(=O)N1C[C@@H]1CCCN1C[C@H](Cc1ccccc1)N1C[C@H](CC(C)C)N(CC2CCCCCC2)C(=O)C1=O`, the fluorescence intensity was 5660 (inactive).

`COc1ccc(CCNC(=O)c2ccc3c(c2)NC(=O)C(N2CCOCC2)S3)cc1OC` (centres undefined): the fluorescence intensity was 3710 (inactive).

Take `CC(C)CNC(=S)NC(=O)c1ccc(Cl)cc1`: the fluorescence intensity was 2350 (inactive).

Turning to `Cc1ccc(C)c(C(O)c2ncc(-c3cccc4ccccc34)[nH]2)c1` (centres undefined), the fluorescence intensity is 3640 (inactive).

For `Cc1nc2nc(C)c(CCC(=O)N3CCC4(CC3)OCCO4)c(C)n2n1`, the fluorescence intensity was 8020 (inactive).

Consider `C/C=C/C(=O)Nc1ccc(N2CCN(c3ccc(C(F)(F)F)cn3)CC2)nc1`, for which the fluorescence intensity is 5380 (inactive).

With `O=[N+]([O-])c1ccc(CN2CC(N3CCC(c4ccccc4)CC3)CS2(=O)=O)cc1` (centres undefined), the fluorescence intensity is 4360 (inactive).

For the compound `CC(=O)OC[C@@H]1CN(Cc2ccccc2)C[C@H](n2cnc3c(NCc4ccco4)ncnc32)O1`, the fluorescence intensity was 3590 (inactive).

For the compound `Cn1ncc(Br)c1C(=O)NCc1cccs1`, the fluorescence intensity is 23700 (active).

`CN1CCN(c2ccc([N+](=O)[O-])c(Sc3nc4ccccc4[nH]3)c2)CC1`: the fluorescence intensity was 16500 (active).

For `Cc1noc(C)c1COc1cccc(C(=O)Nc2cccnc2)c1`, the fluorescence intensity is 4200 (inactive).

For the compound `COc1ccc(-c2cc(=O)oc3cc(OC(C)C(=O)Nc4ccc(CN5CCOCC5)cc4)ccc23)cc1` (centres undefined), the fluorescence intensity was 5340 (inactive).

Turning to `CCC1(C)N(O)C(C)(C)C(c2ccc(OC)cc2)=[N+]1[O-]` (centres undefined), the fluorescence intensity is 5620 (inactive).

For the compound `CC(C)CNC(=S)NNC(=O)c1nn(C)cc1Cl`, the fluorescence intensity was 8820 (inactive).

As for `CCOC(=O)c1c(-c2ccccc2)oc2cc(Br)c(O)c(C=O)c12`, the fluorescence intensity is 3500 (inactive).

With `C[C@@H]1CC2=C(C(=O)OC(C)(C)O2)[C@@H](C2CC2)O1`, the fluorescence intensity was 5730 (inactive).

Regarding `O=C(Nc1ccc(-c2nnc(-c3ccccc3)o2)cc1)C1CCCO1` (centres undefined), the fluorescence intensity is 23500 (active).

In the case of `FC(F)(F)c1ccccc1Cc1c(-c2ccccc2)nc2c3ccccc3ccn12`, the fluorescence intensity is 6460 (inactive).

With `Cc1cccc(NC(=S)N2CCC(O)CC2)c1C`, the fluorescence intensity was 4400 (inactive).

For the compound `CC(C)(C)C(=O)CSc1nc2ccccc2o1`, the fluorescence intensity was 4330 (inactive).

As for `CCOC(=O)C1=C(CN2CCc3ccccc32)NC(=O)NC1c1cc(C)ccc1C` (centres undefined), the fluorescence intensity is 23800 (active).

For `C=CCn1c(SCC(=O)NCc2ccccc2)nnc1-c1cc(Br)ccc1O`, the fluorescence intensity was 20700 (active).

For the compound `CCS(=O)(=O)C1=NSC2=NC(=O)/C(=C\c3ccc(OS(=O)(=O)c4ccccc4)cc3)C(=N)N21`, the fluorescence intensity is 4230 (inactive).

`COc1ccc(OC)c(NC(=O)C2(C)CCN2C(=O)Cc2ccccc2)c1` (centres undefined): the fluorescence intensity is 3710 (inactive).

Take `C[C@H]([C@@H](O)[C@@H](O)[C@@H](C)C(C)(C)C)[C@H]1CC[C@H]2C3CC[C@H]4C[C@H](OS(=O)(=O)O)[C@@H](OS(=O)(=O)O)C[C@]4(C)[C@H]3CC[C@]12C` (some centres undefined): the fluorescence intensity is 4680 (inactive).

`O=C(CN1CCN(S(=O)(=O)c2ccc(Cl)s2)CC1)N1CCCCC1`: the fluorescence intensity was 2870 (inactive).

Take `CC(C)C[C@H]1CNC(=S)N1C[C@H]1CCCN1C[C@H](Cc1ccc(O)cc1)N1C[C@H](Cc2ccc(O)cc2)N(CC2CCCCC2)C1=S`: the fluorescence intensity was 6520 (inactive).

For the compound `Cc1ccc2c(=O)cc(C(=O)NCCc3ccc(S(N)(=O)=O)cc3)oc2c1C`, the fluorescence intensity was 3650 (inactive).

`O=C(OCC(=O)N1CCCCCC1)c1ccc(Cl)nc1`: the fluorescence intensity is 3860 (inactive).

As for `COC(=O)c1ccc2nc(C3CCCCC3)c(Cc3cccc(F)c3)n2c1`, the fluorescence intensity was 4850 (inactive).

Turning to `CN1CCN(C(=O)N2c3ccccc3CCc3ccccc32)CC1`, the fluorescence intensity was 4530 (inactive).

For `Cc1ccc(N2C(=O)CC(Nc3cccc4ccccc34)C2=O)cc1` (centres undefined), the fluorescence intensity is 3720 (inactive).

As to `COc1ccc(CN2CN(C(C)C)CSC2=S)cc1`, the fluorescence intensity is 24500 (active).

Regarding `O=C(CN1CCOCC1)N1CCCc2c1c(=O)oc1ccc(OCc3ccccc3)cc21`, the fluorescence intensity was 22500 (active).

On to `Cc1ccc(C)c(N2C(=O)CS/C2=N\NC(=O)c2ccccc2Cl)c1`, for which the fluorescence intensity is 9520 (inactive).

On to `CC(C)CCNC(=O)CCNS(=O)(=O)c1ccc(Cl)cc1`, for which the fluorescence intensity was 19700 (active).

`C=CCC[C@@H](CCCCC)OC(=O)/C=C/[C@@H](O)[C@H](O)C[C@H](O)CC=C`: the fluorescence intensity is 6190 (inactive).

In the case of `COC(=O)[C@@]1(Cc2ccc(F)cc2)[C@H]2c3cc(C(=O)N4CCCC4)n(Cc4ccc(OC(F)(F)F)cc4)c3C[C@H]2CN1C(=O)c1ccccc1`, the fluorescence intensity was 4360 (inactive).

Turning to `COc1ccc(Br)cc1CN(C)C(=O)C1CC(=O)N(C2CCCC2)C1` (centres undefined), the fluorescence intensity is 3870 (inactive).
